The source of these data is PubChem BioAssay (NCI).

The panel holds about 83,000 compounds, 20% with a hit somewhere; the sample as a whole holds those more often.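 Results are percent growth after 48 hours of single-concentration exposure. 100 means growth as in untreated cells, lower positive values show inhibition; negative values down to -100 show cell death.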 A number with no mark means an inactive call. Calls of active or inactive are those of the source. The calls were made as follows: active = growth percent below 10; inactive = the rest.

Among the test systems are NCI-H23 lung; NCI-H226 lung; NCI-H322M lung; HOP-62 NSCLC; NCI-H460 lung; HOP-92 NSCLC; NCI-H522 lung; A549/ATCC NSCLC; 786-0 renal; COLO 205 colon; DU-145 prostate; K-562 leukemia; MALME-3M melanoma; MDA-MB-231 breast; RXF 393 renal; SF-268 CNS; SF-295 CNS; SF-539 CNS; UACC-257 melanoma; M14 melanoma.
Assay in all cases: NCI-60 one-dose screen, 48 h (100 = growth as untreated, 0 = no growth, -100 = all killed)
Holding throughout (conditions): 10 µM unless noted

Turning to `C[C@H]1[C@H]2[C@H]3CC[C@@H]4[C@@]5(C)CC[C@H](O)C(C)(C)[C@@H]5CC[C@@]4(C)[C@]3(C)CC[C@]23CO[C@]1(C)[C@@H](C(=O)/C=C\c1cccnc1)C3`, the growth was 59.5% in the assay on NCI-H23 lung; 76.6% in the assay with NCI-H226 lung; 88.4% in the assay with NCI-H322M lung; 81.7% in the assay on HOP-62 NSCLC; 40.7% with NCI-H460 lung; 79.1% with HOP-92 NSCLC. The growth in the assay with NCI-H522 lung was 38%; with A549/ATCC NSCLC it was 57.8%; in the assay with 786-0 renal it was 63.6%; with COLO 205 colon, 56.3%; in the assay with DU-145 prostate, 73.9%; in the assay on K-562 leukemia, 18%. The growth is 54.4% with MALME-3M melanoma; 82.1% with MDA-MB-231 breast; 75.2% with RXF 393 renal; 81.9% with SF-268 CNS; 79.9% in the assay with SF-295 CNS; 77.8% in the assay with SF-539 CNS. The growth in the assay with UACC-257 melanoma is 49.3%; with M14 melanoma, 60.8%.

Regarding `COc1ccc(C(=O)C(C)C)c2ccccc12`, the growth in the assay with NCI-H23 lung is 101%; in the assay with NCI-H226 lung it was 105%; with NCI-H322M lung it was 117%; in the assay with HOP-62 NSCLC it was 99.8%; in the assay with NCI-H460 lung, 101%; in the assay with HOP-92 NSCLC it was 83.6%. Besides, the growth in the assay on NCI-H522 lung was 102%; in the assay on A549/ATCC NSCLC, 129%; in the assay with 786-0 renal it was 100%; in the assay with COLO 205 colon, 113%; in the assay on DU-145 prostate, 104%; in the assay with K-562 leukemia, 92.7%. Also, the growth with MALME-3M melanoma was 115%; in the assay on MDA-MB-231 breast, 104%; with RXF 393 renal, 109%; in the assay with SF-268 CNS it was 102%; in the assay on SF-295 CNS, 103%; in the assay on SF-539 CNS, 103%. The growth with UACC-257 melanoma is 128%; in the assay on M14 melanoma it was 104%.

In the case of `CNc1nc2c(s1)C(c1cc(F)ccc1F)CC(=O)N2` (stereo not given), the growth in the assay with NCI-H23 lung is 85.9%; in the assay on NCI-H226 lung it was 84.8%; in the assay on NCI-H322M lung, 92.2%; with HOP-62 NSCLC, 69.1%; with NCI-H460 lung, 82.3%; in the assay with HOP-92 NSCLC it was 85.5%. The growth with NCI-H522 lung is 51.3%; in the assay on A549/ATCC NSCLC, 87%; with 786-0 renal, 83.9%; in the assay on COLO 205 colon it was 83.7%; in the assay with DU-145 prostate, 76.3%; in the assay with K-562 leukemia, 18.5%. The growth with MALME-3M melanoma was 70.2%; in the assay with MDA-MB-231 breast it was 69.6%; in the assay with RXF 393 renal, 75.5%; in the assay on SF-268 CNS, 79.3%; in the assay on SF-295 CNS, 87.4%; in the assay with SF-539 CNS, 53.8%. Moreover, the growth is 86.7% in the assay on UACC-257 melanoma and 47.3% with M14 melanoma.

With `COc1ccc(-c2cnc3ccccc3n2)cc1`, the growth with NCI-H23 lung was 93.2%; with NCI-H226 lung, 82.7%; with NCI-H322M lung it was 95.2%; in the assay with HOP-62 NSCLC it was 87.9%; in the assay with NCI-H460 lung, 101%; in the assay on HOP-92 NSCLC it was 86.9%. Besides, the growth in the assay on NCI-H522 lung is 80.2%; in the assay on A549/ATCC NSCLC it was 94.6%; in the assay with 786-0 renal, 95.4%; in the assay with COLO 205 colon, 104%; in the assay with DU-145 prostate it was 106%; in the assay on K-562 leukemia, 97.5%. Besides, the growth in the assay on MALME-3M melanoma was 103%; in the assay on MDA-MB-231 breast, 92.7%; in the assay with RXF 393 renal, 108%; in the assay with SF-268 CNS, 94.6%; with SF-295 CNS, 98.8%; with SF-539 CNS it was 90.6%. In addition, the growth in the assay with UACC-257 melanoma was 104%; with M14 melanoma, 100%.

For the compound `NCCOc1ncccc1/C=C1\C2C=CC=CC2C2C=CC(F)=CC12` (stereo not given), the growth with NCI-H23 lung is 2.79% (active); with NCI-H226 lung, -26.2% (active); in the assay on NCI-H322M lung, 64.5%; in the assay on HOP-62 NSCLC, 10.5%; in the assay with NCI-H460 lung it was -22% (active); in the assay with HOP-92 NSCLC it was 28.9%. Moreover, the growth is 47.8% with NCI-H522 lung; -56.5% (active) in the assay with A549/ATCC NSCLC; 1.24% (active) with 786-0 renal; 27.2% with COLO 205 colon; 6.22% (active) in the assay with DU-145 prostate; 8.35% (active) in the assay with K-562 leukemia. Also, the growth in the assay on MALME-3M melanoma was 39.2%; in the assay on MDA-MB-231 breast it was 37.4%; with RXF 393 renal, 39.9%; in the assay on SF-268 CNS, 32.3%; with SF-295 CNS it was -2.83% (active); in the assay on SF-539 CNS it was 11.1%. The growth was 71.7% with UACC-257 melanoma and 18.8% with M14 melanoma.

In the case of `CCN1C(=O)N(CC)C2Nn3c(s/c(=C4\C(=O)Nc5ccccc54)c3=O)=NC21` (stereo not given), the growth in the assay on NCI-H23 lung is 48.6%; with NCI-H226 lung it was 79.3%; with NCI-H322M lung, 71.5%; with HOP-62 NSCLC, 68.4%; with NCI-H460 lung it was 23.7%; in the assay with HOP-92 NSCLC, 69.7%. Also, the growth is 15.4% with NCI-H522 lung; 55.1% in the assay with A549/ATCC NSCLC; 32% in the assay with 786-0 renal; 19.5% in the assay on COLO 205 colon; 10.2% with DU-145 prostate; 20.2% in the assay with K-562 leukemia. Moreover, the growth with MALME-3M melanoma is 56.5%; in the assay with MDA-MB-231 breast, 48.3%; in the assay on RXF 393 renal it was -1.37% (active); with SF-268 CNS, 64.9%; in the assay with SF-295 CNS, 56.6%; in the assay with SF-539 CNS it was 10.9%. Further, the figures for the growth with UACC-257 melanoma and with M14 melanoma were 67.4% and 14.9%, respectively.

`Cc1oc2nc[nH]c(=O)c2c1C(=O)/C=C/c1ccc(Br)cc1`: the growth in the assay with NCI-H23 lung was -11.2% (active); in the assay with NCI-H226 lung, -8.79% (active); in the assay on NCI-H322M lung, 2.39% (active); in the assay with HOP-62 NSCLC, 12.1%; with NCI-H460 lung, 3.92% (active); with HOP-92 NSCLC, -10.7% (active). Besides, the growth in the assay on NCI-H522 lung is 13.9%; with A549/ATCC NSCLC, 9.19% (active); in the assay with 786-0 renal it was 11.5%; in the assay on COLO 205 colon, 3.83% (active); in the assay on DU-145 prostate, 5.67% (active); in the assay on K-562 leukemia, 10.8%. Moreover, the growth in the assay with MALME-3M melanoma was 24.5%; with MDA-MB-231 breast it was 16.1%; in the assay with RXF 393 renal, 4.34% (active); with SF-268 CNS, 5.39% (active); in the assay with SF-295 CNS, 14.2%; in the assay on SF-539 CNS, -9.63% (active). In addition, the growth with UACC-257 melanoma was 32.7%; in the assay on M14 melanoma it was 15.4%.

In the case of `COc1cc(C(=O)c2cnc(-c3c[nH]c4cccc(C)c34)[nH]2)cc(OC)c1OC`, the growth in the assay on NCI-H23 lung was 24%; with NCI-H226 lung it was 57%; in the assay with NCI-H322M lung it was 40.3%; in the assay with HOP-62 NSCLC, 36.2%; with NCI-H460 lung it was 3.6% (active); in the assay with HOP-92 NSCLC, 5.73% (active). Further, the growth in the assay with NCI-H522 lung is -4.91% (active); with A549/ATCC NSCLC, 20.4%; in the assay with 786-0 renal, 10.4%; in the assay with COLO 205 colon it was -29.3% (active); with DU-145 prostate it was -6.2% (active); in the assay with K-562 leukemia, 8.72% (active). Further, the growth is 53.8% with MALME-3M melanoma; -3.1% (active) with MDA-MB-231 breast; 75.2% in the assay with RXF 393 renal; 18.9% with SF-268 CNS; 7.59% (active) with SF-295 CNS; 0.434% (active) in the assay with SF-539 CNS. For the same compound, the results for the growth in the assay with UACC-257 melanoma and in the assay with M14 melanoma were 83.9% and -2.55% (active), respectively.
